# Reference: PubChem BioAssay (NCATS)
# Inconclusive results are not listed. A call without a number means that no potency is given here. Activity calls are given as the source filed them. Calls come from the whole dose curve; as a rule, active = well fitted inhibition curve with a large enough effect; inconclusive = small, poorly fitted or top-dose-only effect; inactive = flat fitted curve, though single readings scatter.
# Experiments:
# Assay in all cases: qHTS profiling for inhibitors of Plasmodium falciparum proliferation (AID 504749); note: nearly all actives have a fitted effect of over 60% in size
# Settings in all cases: P. falciparum in erythrocytes, SYBR Green DNA, 72 h; series mostly up to 28.7 µM
# CP260 = test system: CP260
# How it was run: (§1)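 Parasite proliferation within erythrocytes, 72 h exposure. Endpoint: SYBR Green I fluorescence after overnight lysis at room temperature. Controls: 0.29 uM artemisinin, DMSO.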
# CP262 = test system: CP262
# How it was run: as §1
# CP265 = test system: CP265
# How it was run: as §1
# CP266 = test system: CP266
# How it was run: as §1
# CP268 = test system: CP268
# How it was run: as §1
# CP269 = test system: CP269
# How it was run: as §1
# CP286 = test system: CP286
# How it was run: as §1
# CP291 = test system: CP291
# How it was run: as §1
# CP297 = test system: CP297
# How it was run: as §1
# CP305 = test system: CP305
# How it was run: as §1
# Potency is the fitted concentration of half-maximal effect.
SMILES,Potency (CP260),Potency (CP262),Potency (CP265),Potency (CP266),Potency (CP268),Potency (CP269),Potency (CP286),Potency (CP291),Potency (CP297),Potency (CP305)
O=C(NNCNNC(=O)c1ccncc1)c1ccncc1,inactive,inactive,inactive,inactive,inactive,inactive,inactive,inactive,inactive,inactive
CCCc1ccc(C(=O)O)cc1,inactive,inactive,inactive,inactive,inactive,inactive,inactive,inactive,inactive,inactive
CC(C)O,inactive,inactive,inactive,inactive,inactive,inactive,inactive,inactive,inactive,inactive
O=C(OCc1ccccc1)c1ccc(O)cc1,inactive,inactive,inactive,inactive,inactive,inactive,inactive,inactive,inactive,inactive
C[C@H](O)CN(C)C,inactive,inactive,inactive,inactive,inactive,inactive,inactive,inactive,inactive,inactive
CCCC(=O)O,inactive,inactive,inactive,inactive,inactive,inactive,inactive,inactive,inactive,inactive
Cc1ncc(C[n+]2csc(CCOP(=O)(O)O)c2C)c(N)n1,inactive,inactive,inactive,inactive,inactive,inactive,inactive,inactive,inactive,inactive
C=CCCCCCCCCC(=O)OC,inactive,inactive,inactive,inactive,inactive,inactive,inactive,inactive,inactive,inactive
Cc1ncc(COP(=O)(O)O)c(CN)c1O,inactive,inactive,inactive,inactive,inactive,inactive,inactive,inactive,inactive,inactive
N=C(N)n1cccn1,inactive,inactive,inactive,inactive,inactive,inactive,inactive,inactive,inactive,inactive
CC(C)c1ncc([N+](=O)[O-])n1C,inactive,inactive,inactive,inactive,inactive,inactive,inactive,inactive,inactive,inactive
CCOC(=O)[C@@H](N)CS,inactive,inactive,inactive,inactive,inactive,inactive,inactive,inactive,inactive,inactive
CC(CNC(=O)c1cccnc1)NC(=O)c1cccnc1 (stereo not given),inactive,inactive,inactive,inactive,inactive,inactive,inactive,inactive,inactive,inactive
O=S(=O)(O)CC(S)CS (stereo not given),inactive,inactive,inactive,inactive,inactive,inactive,inactive,inactive,inactive,inactive
O=C(CCCCCCCCCCCCC1CCCC1)Nc1ccc(S(=O)(=O)c2ccc(NC(=O)CCCCCCCCCCCCC3CCCC3)cc2)cc1,inactive,inactive,inactive,inactive,inactive,inactive,inactive,inactive,inactive,inactive
Cc1cc2nc3c(=O)[nH]c(=O)nc-3n(C[C@H](O)[C@H](O)[C@H](O)COP(=O)(O)OP(=O)(O)OC[C@H]3O[C@@H](n4cnc5c(N)ncnc54)[C@H](O)[C@@H]3O)c2cc1C,inactive,inactive,inactive,inactive,inactive,inactive,inactive,inactive,inactive,inactive
[O]=[Bi][O]C(=O)[O][Bi]=[O],inactive,inactive,inactive,inactive,inactive,inactive,inactive,inactive,inactive,inactive
Cc1ccc(C(C)(C)c2ccc(C)cc2)cc1,inactive,inactive,inactive,inactive,inactive,inactive,inactive,inactive,inactive,inactive
C[C@H](CCCC(C)(C)O)[C@H]1CC[C@H]2[C@@H]3CC=C4C[C@@H](O)CC[C@]4(C)[C@H]3CC[C@]12C,inactive,inactive,inactive,inactive,inactive,inactive,inactive,inactive,inactive,inactive
O=C(O)COc1ccc(CCNS(=O)(=O)c2ccccc2)s1,inactive,inactive,inactive,inactive,inactive,inactive,inactive,inactive,inactive,inactive
Nc1ccc(N=Nc2ccccc2)c(N)n1,inactive,inactive,inactive,inactive,inactive,inactive,inactive,inactive,inactive,inactive
CC(=O)N=c1sc(S(N)(=O)=O)nn1C,inactive,inactive,inactive,inactive,inactive,inactive,inactive,inactive,inactive,inactive
CC1=CC(=O)NS(=O)(=O)O1,inactive,inactive,inactive,inactive,inactive,inactive,inactive,inactive,inactive,inactive

SMILES,Potency (CP260),Potency (CP262),Potency (CP265),Potency (CP266),Potency (CP268),Potency (CP269),Potency (CP286),Potency (CP291),Potency (CP297),Potency (CP305)
CCCCC(CC)COS(=O)(=O)O (stereo not given),inactive,inactive,inactive,inactive,inactive,inactive,inactive,inactive,inactive,inactive
C/C=C/C=C/C(=O)O,inactive,inactive,inactive,inactive,inactive,inactive,inactive,inactive,inactive,inactive
Nc1ncnc2c1ncn2[C@H]1CC[C@@H](CO)O1,inactive,inactive,inactive,inactive,inactive,inactive,inactive,inactive,inactive,inactive
CC(=O)Nc1c(I)c(C(=O)O)c(I)c(N(C)C(C)=O)c1I,inactive,inactive,inactive,inactive,inactive,inactive,inactive,inactive,inactive,inactive
CS(=O)(=O)OCC(O)C(O)COS(C)(=O)=O (stereo not given),inactive,inactive,inactive,inactive,inactive,inactive,inactive,inactive,inactive,inactive
Cc1ncc(C[n+]2csc(CCO)c2C)c(N)n1,inactive,inactive,inactive,inactive,inactive,inactive,inactive,inactive,inactive,inactive
C[C@H](CCC(=O)O)[C@H]1CC[C@H]2[C@@H]3CC[C@@H]4C[C@H](O)CC[C@]4(C)[C@H]3C[C@H](O)[C@]12C,inactive,inactive,inactive,inactive,inactive,inactive,inactive,inactive,inactive,inactive
O=C1c2ccccc2C(=O)C1c1ccc(Cl)cc1,inactive,inactive,inactive,inactive,inactive,inactive,inactive,inactive,inactive,inactive
CCN(CC)CCOc1ccccc1OC,inactive,inactive,inactive,inactive,inactive,inactive,inactive,inactive,inactive,inactive
COC(=O)c1ccccc1O,inactive,inactive,inactive,inactive,inactive,inactive,inactive,inactive,inactive,inactive
CC(C)Cc1ccc([C@@H](C)C(=O)NS(C)(=O)=O)cc1,inactive,inactive,inactive,inactive,inactive,inactive,inactive,inactive,inactive,inactive
Oc1cc(O)cc(O)c1,inactive,inactive,inactive,inactive,inactive,inactive,inactive,inactive,inactive,inactive
NCC[C@H](O)C(=O)N[C@@H]1C[C@H](N)[C@@H](O[C@H]2O[C@H](CN)[C@@H](O)[C@H](O)[C@H]2O)[C@H](O)[C@H]1O[C@H]1O[C@H](CO)[C@@H](O)[C@H](N)[C@H]1O,inactive,inactive,inactive,inactive,inactive,inactive,inactive,inactive,inactive,inactive
CC/C=C\C/C=C\C/C=C\C/C=C\C/C=C\C/C=C\CCC(=O)O,inactive,inactive,inactive,inactive,inactive,inactive,inactive,inactive,inactive,inactive
O=C(O)Cc1nn(Cc2ccc(Br)cc2F)c(=O)c2ccccc12,inactive,inactive,inactive,inactive,inactive,inactive,inactive,inactive,inactive,inactive
O=C1c2ccccc2C(=O)c2c1ccc(O)c2O,inactive,inactive,inactive,inactive,inactive,inactive,inactive,inactive,inactive,inactive
CC1=CC(=C(c2ccc(N)cc2)c2ccc(N)cc2)C=CC1=N,2.51 µM (active),4.78 µM (active),3.16 µM (active),7.57 µM (active),6.01 µM (active),4.26 µM (active),1.41 µM (active),3.01 µM (active),4.78 µM (active),4.26 µM (active)
CC/C=C\C/C=C\C/C=C\C/C=C\C/C=C\CCCC(=O)O,inactive,inactive,inactive,inactive,inactive,inactive,inactive,inactive,inactive,inactive
NC(=O)[C@H]1O[C@@H](O)[C@H](O)[C@@H](O)[C@@H]1O,inactive,inactive,inactive,inactive,inactive,inactive,inactive,inactive,inactive,inactive
CC(C)(CO)[C@@H](O)C(=O)NCCC(=O)NCCSSCCNC(=O)CCNC(=O)[C@H](O)C(C)(C)CO,inactive,inactive,inactive,inactive,inactive,inactive,inactive,inactive,inactive,inactive
OC1OC[C@@H](O)[C@H](O)[C@@H]1O (stereo not given in full),inactive,inactive,inactive,inactive,inactive,inactive,inactive,inactive,inactive,inactive
COc1cc2c(cc1OC)[C@@H](Cc1cc(OC)c(OC)c(OC)c1)[N+](C)(CCCOC(=O)CC/C=C/CCC(=O)OCCC[N+]1(C)CCc3cc(OC)c(OC)cc3[C@H]1Cc1cc(OC)c(OC)c(OC)c1)CC2 (stereo not given in full),inactive,inactive,inactive,inactive,inactive,inactive,inactive,inactive,inactive,inactive
